In PubChem BioAssay AID687001 (Broad Institute, 2013):
Entries with a potency or affinity are not part of this list. Calls of active or inactive are those of the source.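 How the source made its calls: active means signal-lowering compounds whose fitted half-maximal concentration is at or below twice the top tested dose in every run; inconclusive means runs disagree, flat 30 to 70% inhibition, or poor curve fit; inactive means the rest.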

Molecular target: Protein S100-A4 (Homo sapiens) (UniProt P26447)
Experiment: human S100A4 peptide interaction inhibition curves – biochemical, fluorescence polarization, cherry-picked hits, dose response (AID 687001)

Chain of Protein S100-A4 (Homo sapiens) (P26447 whole entry, looked up): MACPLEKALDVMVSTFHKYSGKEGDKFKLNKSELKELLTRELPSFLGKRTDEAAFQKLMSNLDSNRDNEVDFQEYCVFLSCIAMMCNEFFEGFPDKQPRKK

Row | Structure (SMILES) | outcome
1 | O=C(C[C@H]1CC[C@H](NS(=O)(=O)c2cccc(F)c2)[C@@H](CO)O1)NCc1ccc2c(c1)OCO2 | inactive
2 | Cc1cc(=O)n2nc(N3CCC(C(=O)NCc4ccccc4)CC3)sc2n1 | inactive
3 | C[C@@H]1CCCCO[C@H](CN(C)S(=O)(=O)c2cccs2)[C@@H](C)CN([C@@H](C)CO)C(=O)c2cc(NS(=O)(=O)c3cccs3)ccc2O1 | inactive
4 | Cc1cc(NC(=O)CCC(=O)N(Cc2ccco2)C2(C(=O)NC3CCCC3)CCC(C)CC2)no1 (configuration not stated) | inactive
5 | COc1cccc(-c2ccc3n(c2=O)C[C@H]2[C@H](CO)[C@@H](C(=O)N4CCOCC4)N[C@@H]32)c1 | inactive
6 | C[C@@H]1CN([C@@H](C)CO)C(=O)CCCn2nncc2CO[C@@H]1CN(C)S(=O)(=O)c1ccccc1 | inactive
7 | CC(NC(=O)c1ccc(N2CCCC2)c([N+](=O)[O-])c1)c1ccc(S(N)(=O)=O)cc1 (configuration not stated) | inactive
8 | CC1(C)CC2CC(C)(CN2/C=N/c2sc3c(c2C#N)CC(C)(C)NC3(C)C)C1 (configuration not stated) | inactive
9 | CC(NC(=O)COC(=O)c1cc([N+](=O)[O-])ccc1N1CCOCC1)c1ccc(F)cc1 (configuration not stated) | inactive
10 | Cc1cc(=O)oc2c(C)c(OCC(=O)N3CCN(C(=O)C4COc5ccccc5O4)CC3)ccc12 (configuration not stated) | inactive
11 | CCC1CN(C(=O)N2CCC(C(=O)NCCc3ccc(OC)c(OC)c3)CC2)c2ccccc2O1 (configuration not stated) | inactive
12 | O=C(/C=C/c1ccccc1)Nc1cc(S(=O)(=O)N2CCOCC2)ccc1N1CCOCC1 | inactive
13 | O=C(NC1CCCCC1)[C@H]1[C@H](CO)[C@H]2Cn3c(cccc3=O)[C@H]2N1C(=O)CC1CC1 | inactive
14 | C[C@@H]1CN([C@H](C)CO)C(=O)Cc2cc(NC(=O)CCN3CCOCC3)ccc2O[C@H]1CN(C)Cc1ccc2c(c1)OCO2 | inactive
15 | COC(=O)[C@@H]1[C@@H](CO)[C@@H]2Cn3c(ccc(-c4ccccc4)c3=O)[C@@H]2N1C(=O)CC1CC1 | inactive
16 | O=C(c1cnccn1)N1CC(=O)N2[C@H](CO)[C@@H](c3ccc(-c4ccc(F)cc4)cc3)[C@H]2C1 | inactive
17 | CCCCn1c(SCC(=O)NC2CCS(=O)(=O)C2)nc2ccccc2c1=O (configuration not stated) | inactive
18 | CN1CCN(C(=O)C[C@@H]2C=C[C@@H](NS(=O)(=O)c3cccc(F)c3)[C@@H](CO)O2)CC1 | inactive
19 | CCc1cccc(C)c1NC(=O)COC(=O)C1CC(=O)N(CCc2ccc(OC)c(OC)c2)C1 (configuration not stated) | inactive

Row | Structure (SMILES) | outcome
20 | Cc1cc(C)cc(OCC(=O)OCC(=O)N2CCc3ccccc32)c1 | inactive
21 | CC(C)NC(=O)N(C)C[C@H]1Oc2ccc(NC(=O)CCCN(C)C)cc2C(=O)N([C@H](C)CO)C[C@H]1C | inactive
22 | COCCN(C(=O)COC(=O)COc1ccc2ccccc2c1)c1c(N)n(Cc2ccccc2)c(=O)[nH]c1=O | inactive
23 | O=C(CSc1ccc(Cl)cc1)NC1CC1 | inactive
24 | Cc1ccccc1CN1CCC(n2nccc2NC(=O)CCOc2ccccc2)CC1 | inactive
25 | C[C@@H]1CN([C@@H](C)CO)C(=O)Cc2cc(NC(=O)CCN3CCOCC3)ccc2O[C@@H]1CN(C)C | inactive
26 | CCCc1cn(CC[C@@H]2CC[C@H](NS(=O)(=O)c3ccccc3Cl)[C@@H](CO)O2)nn1 | inactive
27 | CCCCCn1c(C)c(CC(=O)Nc2ccc(Oc3cccnc3)c(C)c2)c2ccccc21 | inactive
28 | CNc1nc(-c2ccc(S(=O)(=O)N3CCCCC3)cc2)cs1 | inactive
29 | O=C(CNC(=O)c1ccco1)NNC(=O)c1ccc(Br)cc1 | inactive
30 | COc1ccc(S(=O)(=O)N(C)C[C@H]2Oc3ncc(-c4ccncc4)cc3C(=O)N([C@@H](C)CO)C[C@H]2C)cc1 | inactive
31 | COc1ccccc1CCNC(=O)C(=O)NCCC1CCCCN1S(=O)(=O)c1ccccc1 (configuration not stated) | inactive
32 | O=C(C[C@@H]1C[C@H]2c3cc(NS(=O)(=O)c4ccccc4)ccc3O[C@H]2[C@@H](CO)O1)N1CCOCC1 | inactive
33 | C[C@@H]1ON(C)[C@H]2C[C@H]3c4[nH]c5ccccc5c4CCN3C(=O)[C@@H]12 | inactive
34 | O=C(Nc1ccc2c(c1)OCO2)N[C@@H]1CC[C@@H](CCNC(=O)C2CCCC2)O[C@H]1CO | inactive
35 | CSC[C@H]1CN(Cc2cccnc2)C(=O)[C@@H]1CC(=O)Nc1ccc(Br)cc1 | inactive
36 | C[C@H]1CN([C@@H](C)CO)C(=O)Cc2cc(NC(=O)CCC(F)(F)F)ccc2O[C@@H]1CN(C)C | inactive
37 | O=C(COC(=O)Cc1ccc(F)cc1)Nc1ccc2[nH]c(=O)[nH]c2c1 | inactive
